BAZ2B block – inhibitors of human BAZ2B bromodomain | Q9UIF8 | hit rate 4.4% among 360,000 | Potency, µM (titrated, usually from 114 µM), for inactives: at the top dose activity change, negative = inhibition, usual class: inhibitors | AlphaScreen BAZ2B-H3K14Ac peptide displacement; note: % is set by controls: 0 for no effect and ±100 for the full control effect; nearly all actives have a fitted effect of over 60% in size
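Protein-peptide AlphaScreen: BAZ2B 50 nM, b-H3K14Ac 50 nM, 1x PBS pH 7.4 + 0.01% Tween-20. Preincubation 30 min RT; cpd 30 min RT (top 110 uM); beads 20 min RT, light-protected.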
JMJD2A Tudor inh – blocks the human JMJD2A Tudor domain | O75164 | AlphaScreen JMJD2A-Tudor / H3K4me3 peptide binding | Potency, µM (doses to about 114 µM), for the others: at the highest dose activity change, negative = inhibition, hits mostly inhibitors | hit rate 4.4% among 390,000; note: % is set by controls: 0 for no effect and ±100 for the full control effect; nearly all actives have a fitted effect of over 50% in size
GLS inhibitor – inhibitors of human glutaminase (GLS) | AID 624170 | GLS enzymatic activity, qHTS titration | hit rate 0.21% among 410,000 | O94925 | Potency, µM (doses to about 45.5 µM), for the others: top-dose activity change, negative = inhibition, most hits filed as inhibitors; note: % is set by controls: 0 for no effect and ±100 for the full control effect
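Two-point fluorescence kinetic (t0, 30 min RT) for hKGA; glutamate detected via glutamate oxidase–HRP–Amplex Red. Substrate: 1 mM L-glutamine solution; buffer 45 mM KH2PO4, pH 8.2.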
HP1b binding inh – blocks HP1-beta chromodomain binding to methylated histone tails. Potency, µM (top dose mostly 114 µM), for inactives: top-dose activity change, negative = inhibition, most hits filed as inhibitors. hit rate 0.56% among 390,000. AlphaScreen HP1-beta / biotin-H3K9me3 peptide binding. P83916. AID 540317; note: nearly all actives have a fitted effect of over 70% in size
Target sequence (P83916 whole entry, looked up): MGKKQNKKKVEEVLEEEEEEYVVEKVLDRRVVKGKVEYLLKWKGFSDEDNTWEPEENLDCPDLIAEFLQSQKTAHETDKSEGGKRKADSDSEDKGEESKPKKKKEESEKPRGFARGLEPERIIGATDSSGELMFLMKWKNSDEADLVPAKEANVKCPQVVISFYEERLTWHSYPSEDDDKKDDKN
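AlphaScreen: HP1-beta (50 nM) preformed 30 min with biotin-H3(1-18)K9me3 peptide (50 nM) in PBS pH 7.4, 0.01% Tween-20. Compound added for 30 min at RT, then streptavidin donor/nickel chelate acceptor beads (10 ug/mL) for 30 min.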
L3MBTL1 block – blocks human L3MBTL1 | AID 485360 | AlphaScreen L3MBTL1–H3K9me1 peptide binding | Potency, µM (highest dose often 57.1 µM), inactives show at the top dose activity, negative = inhibition, most hits filed as inhibitors | hit rate 0.66% among 230,000 | Q9Y468; note: % is set by controls: 0 for no effect and ±100 for the full control effect; nearly all actives have a fitted effect of over 60% in size
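Read-out is AlphaScreen signal from streptavidin donor and nickel chelate acceptor beads (10 ug/mL final each) bridging L3MBTL1 (50 nM) and biotinylated K9-monomethylated H3(1-15) peptide (75 nM), after 30 min compound exposure at room temperature.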
G9a inh – inhibitors of human histone lysine methyltransferase G9a | Q96KQ7 | G9a H3K9 monomethylation, AlphaScreen, 2 h | Potency, µM (top dose mostly 102 µM), for the others: at the top dose activity, negative = inhibition, hits mostly inhibitors | hit rate 8.8% among 350,000 | AID 504332; note: % is set by controls: 0 for no effect and ±100 for the full control effect; nearly all actives have a fitted effect of over 75% in size
Target sequence (Q96KQ7 913-1193 limits assumed): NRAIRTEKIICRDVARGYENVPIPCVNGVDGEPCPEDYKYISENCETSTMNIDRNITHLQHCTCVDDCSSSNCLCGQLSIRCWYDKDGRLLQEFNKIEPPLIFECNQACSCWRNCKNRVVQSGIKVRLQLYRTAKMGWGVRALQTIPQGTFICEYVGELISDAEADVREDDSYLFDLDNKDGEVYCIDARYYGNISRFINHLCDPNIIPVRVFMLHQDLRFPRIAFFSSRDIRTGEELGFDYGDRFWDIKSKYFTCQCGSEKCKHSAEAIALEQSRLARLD
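Signal arises when biotinylated H3K9 peptide, once monomethylated, bridges streptavidin donor and antibody-captured acceptor beads. Enzyme at 20 nM was preincubated 15 min with test compounds; peptide 500 nM and SAM 20 uM then reacted for 2 h.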
* = called active by the depositor; u = inconclusive; x = no result given; ! = not confirmed by another sample; [ ] = remark or other dose. A selection: hits, their analogues and other compounds. The true share with any hit is near 10%. Calls come from the whole dose curve; as a rule, active = well fitted curve in the direction sought with a large enough effect; inconclusive = small, poorly fitted or top-dose-only effect, or another doubt; inactive = no such curve, though single readings can be large; an effect the other way counts as inactive or inconclusive. Potency is the fitted concentration of half-maximal effect.

SMILES | BAZ2B block | JMJD2A Tudor inh | GLS inhibitor | HP1b binding inh | L3MBTL1 block | G9a inh
Cc1ccc(-c2nn(-c3cccc(F)c3)cc2CNCc2cccnc2)o1 | -36% | u | -8% | 2% | -19% | x
O=C(CN1CCCC1)Nc1ccc(F)c(Cl)c1 | u | 22µM* | 4% | -21% | x | x
CCc1ccc(/C=C2/Sc3ccccc3N(CC(=O)NCCCN3CCOCC3)C2=O)cc1 | 35µM* | u | -1% | -9%[57 µM] | x | -12%
COc1ccc(/C=C/C(=O)NCCCN2CCCCCC2)cc1 | -26% | u | -4% | 13% | x | 50µM*
Cc1cccc(C2N(c3nccs3)C(=O)C3CCCN32)c1 (stereo not given) | u | -26%[57.1 µM] | -3% | 36% | -3% | 7.9µM*
Cc1cc(C)cc(Oc2coc3c(CN4CCN(C)CC4)c(O)ccc3c2=O)c1 | 2% | -29% | -4% | 31% | x | -5%[59 µM]
COc1ccccc1CNC(=O)c1cccc(N(C)C)c1 | -36% | -29% | 28% | 8% | x | 8.9µM*
CCC(Sc1ncc(S(=O)(=O)c2ccc(C)cc2)c(=O)[nH]1)C(=O)Nc1cc(C)ccc1C (stereo not given) | -1% | -2% | 7% | 12% | x | -18%[59 µM]
Cc1ccc(N(CCC#N)C(=O)COC(=O)C2CCN(S(=O)(=O)c3ccc4c(c3)OCCO4)CC2)cc1 | 2% | -21% | 2% | 10% | -1% | 32µM*
Cc1ccc(C)c(CN2C(=O)c3ccccc3S(=O)c3ccc(C(=O)N4CCCCC4)cc32)c1 (stereo not given) | -30% | -32% | -5% | 14% | x | -26%[59 µM]
CN(C)c1ccc(-n2cccc2/C=C/[N+](=O)[O-])cc1 | 16µM* | 25µM* | 58% | 45µM* | x | 22µM*
COc1cc2c(cc1OC)C(c1ccccc1)N(C(=O)c1ccccc1)CC2 (stereo not given) | u | u | -1% | 13% | -8% | -18%
CC(=O)c1c(C)n(-c2cccc(Cl)c2)c2ccc(OC(=O)c3ccccc3)cc12 | -29% | -27% | 9% | 15% | x | 4%[59 µM]
CCCn1c(SCc2nc(-c3cc(OC)ccc3OC)no2)nnc1-c1ccc(Cl)cc1 | -25% | -27% | -1% | 20% | x | 9%[59 µM]
CCOC(=O)N1CCC(N2C(=O)c3ccc(C(=O)NCc4ccc(F)cc4)cc3C2=O)CC1 | 6% | -9% | -3% | 23% | u | u
CCCOc1ccc(Cc2nn3c(=O)/c(=C/c4ccco4)sc3nc2=O)cc1 | 1% | 56µM* | -8% | 13% | u | u
COc1ccc2c(CC(=O)OCC(=O)Nc3ccc4c(c3)OCO4)coc2c1 | u | 20µM* | -3% | u | x | u
Cc1cccc(C(=O)OCC(=O)Nc2ccc(N3CCCCC3)cc2)c1O | -33% | -7% | 41% | 26% | x | u
COc1ccc(CNCCCC(=O)Nc2c(Cl)ccc(C)c2Cl)cc1OC | 56µM* | 0.79µM* | -15% | 79µM* | x | 3.2µM*
CCOc1cc(/C=C2\N=C(SCC)SC2=O)cc([N+](=O)[O-])c1OC(C)=O | 13µM* | u | u | u | -23% | 10µM*
CCOc1ccc(Nc2ccc(S(=O)(=O)N3CCN(C)CC3)cc2[N+](=O)[O-])cc1OCC | u | u | 12% | u | -29% | 14%[12.7 µM]
COc1ccc(NC(=O)c2ccc(-c3ccc(C)c4ccccc34)o2)cc1 | 20% | -26% | -1% | 3% | -15% | 40µM*
N#Cc1ccc(-c2cccs2)nc1SCc1ccc(Cl)cc1Cl | 31% | 70% | 2% | 105% | x | 125%[59 µM]
Cc1cc(=O)oc2c(C(=O)/C=C\c3cccs3)c(O)ccc12 | u | u | 16% | -24% | -5% | 45µM*
O=[N+]([O-])c1ccc2nonc2c1Nc1cccc(F)c1 | u | u | 1% | -21% | x | -19%
SMILES | BAZ2B block | JMJD2A Tudor inh | GLS inhibitor | HP1b binding inh | L3MBTL1 block | G9a inh
CCN1C/C(=C\c2cccc([N+](=O)[O-])c2)C(=O)/C(=C/c2cccc([N+](=O)[O-])c2)C1 | u | u | 5% | -30% | -4% | 25µM*
COc1ccc(S(=O)(=O)N2CCCOC2CNC(=O)C(=O)NCCCn2ccnc2)cc1OC (stereo not given) | 71µM* | -14% | 3% | 8% | -8% | 4%
Cc1ccc(-c2csc(N/N=C/c3ccco3)n2)cc1 | u | 50µM* | -4% | -38% | -25% | u
CC(=O)Nc1ccc(SCC(=O)c2cc(C)n(-c3ccccc3)c2C)cc1 | 45µM* | -23% | -1% | 4% | -12% | u
Cc1cccc(C2N(c3ccc(F)cc3)C(=O)C3CCCN32)c1 (stereo not given) | x | -8% | -5% | 50% | x | x
Cc1ccc(S(=O)(=O)NCc2ccncc2)cc1 | 10% | -2% | 7% | 14% | x | 18%
Cn1c(N)c(C(=O)CSc2nnc(NC3CCCCC3)s2)c(=O)n(C)c1=O | 1% | 4% | 0% | 18% | 2% | 50µM*
Nc1ccc2c(c1)OC1(CCCC1)O2 | 40µM* | 45µM* | u | -39% | -24% | 35µM*
Cc1ccccc1Nc1c(-c2ccc(Br)o2)nc2ccc(Cl)cn12 | -12% | -9% | 0% | 19% | x | -31%[59 µM]
COc1ccc(-c2nc(NC(=O)c3ccco3)sc2C)cc1 | x | x | -1% | x | x | x
CN(C)c1ccc(C(CNC(=O)c2ccccc2Br)c2c[nH]c3ccccc23)cc1 (stereo not given) | 14µM* | -21% | -3% | 24% | u | 10µM*
O=[N+]([O-])c1ccccc1/C=N/Nc1nc(N2CCCC2)nc(N2CCCC2)n1 | -38% | -33% | -4% | 7% | 4% | -26%
CCOc1cc(/C=C2/C(=N)N3N=C(CC)SC3=NC2=O)ccc1OC(=O)c1ccco1 | -17% | -33% | -19% | -3% | x | x
COc1cccc(C=NNc2nnc(NN=Cc3cccc(OC)c3OC)c3ccccc23)c1OC | x | 35µM* | 19% | u | x | x
COc1cccc(Cc2nc3ccccc3nc2SCC(=O)NCc2ccc(C)cc2)c1 | 4% | 4% | 6% | 30%[57 µM] | x | 0%[59 µM]
COc1cc(NC(=O)CN2CCN(c3ccccc3O)CC2)c(C)cc1[N+](=O)[O-] | -8% | -16% | -5% | 15% | -10% | 10µM*
CC1(C)Cc2c(c(N3CCOCC3)nc3sc(C(=O)Nc4ccccc4)c(N)c23)CO1 | -16% | -14% | 3% | 46% | x | 28µM*
O=C(O)CCc1ccc(-c2ccccc2)n1Cc1ccco1 | 50µM* | u | 7% | 3% | x | 32µM*
COC(=O)c1ccc(NC(=O)C(OC)c2ccccc2)cc1 (stereo not given) | -6% | -7% | -2% | 24% | 67% | 15%[59 µM]
CC(=O)c1cccc(-n2c(CCC(=O)O)ccc2-c2cccs2)c1 | 50µM* | 56µM* | 39% | u | -9% | u
COc1cccc(-c2cn3c(n2)sc2cc(C(=O)NCCc4ccc(OC)c(OC)c4)ccc23)c1 | -18% | -23% | -12% | -4% | x | -1%[59 µM]
CC1=C(c2ccc(C)cc2)S(=O)(=O)N(Cc2ccc(C(=O)Nc3ccc(F)cc3C)cc2)C1=O | -9% | -14% | -5% | -17% | x | 17%[59 µM]
c1cncc(CNCc2ccco2)c1 | 71µM* | -14% | -6% | 7% | x | u
